# Experimental data reported in PubChem BioAssay AID1947 (The Scripps Research Institute Molecular Screening Center, 2009).
# The whole screen tested about 300,000 compounds, of which about 990 (0.33%) were called active. Many of the other results were omitted from the sample, so actives are more common in it than they were. A number with no mark means an inactive call.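 Rule for the calls: active = inhibition above the screen mean inhibition plus 3 SD, computed separately per campaign (cut at about 18% in these data); inactive = the rest.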
# System: Fam108B (ABHD17B) serine hydrolase [Mus musculus]
# Test: inhibition of Fam108B (ABHD17B) hydrolase – biochemical, fluorescence polarization, counter-screen for RBBP9 inhibitor project, primary screen (AID 1947);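 note: inhibitors lower polarization as less probe binds the enzyme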
# Details: recombinant Fam108B, FP-Rh probe fluorescence polarization; at 9.51 µM; active compounds read high
row,Structure (SMILES),inhibition
1,Oc1ccc(/C=N/Nc2nc(-c3ccccc3F)nc3ccccc23)c(O)c1,41% (active)
2,CC(C)Nc1ccc(-n2nc3ccccc3[n+]2[O-])cc1,1.5%
3,CCCCCCC(=O)Nc1nc(C)c(-c2csc(Nc3cccc(OC)c3)n2)s1,12.5%
4,CCOC(=O)c1c(N)sc(C(C)=O)c1C,2.44%
5,COc1ccc(C2=Nc3cc(C)ccc3OC2)cc1,-0.41%
6,C=CCn1c(SCc2csc(C)n2)nc2scc(-c3ccc(C)o3)c2c1=O,0.24%
7,Cc1ccc(NS(=O)(=O)c2ccc(N/N=C/c3ccccc3OCC(=O)O)c([N+](=O)[O-])c2)c(C)c1,26.5% (active)
8,O=C(NC1CC1)c1cccc(Br)c1,-0.72%
9,COC(=O)CN1C(=O)[C@H]2[C@@H](C3CC3)N3C(=O)CN(Cc4ccc(-c5ccccc5)cc4)C(=O)[C@@]3(Cc3ccccc3)[C@H]2C1=O,0.43%
10,Cc1ccc(C2C3=C(Nc4[nH]n(-c5ccccc5)c(=O)c42)c2ccccc2C3=O)cc1 (stereo not given),34.1% (active)
11,CCCn1c(=O)c2c(C(F)(F)F)cc(-c3cccs3)nc2n(CCC)c1=O,7.34%
12,COC(=O)c1sc(=S)n(-c2ccc(Cl)cc2)c1C,0.66%
13,COCCN1CCn2c(nc3cc(NS(C)(=O)=O)ccc32)C1,2.47%
14,CC(Cc1cccs1)N(Cc1ccc(Cl)cc1)C(=O)c1ccncc1 (stereo not given),0.27%
15,Cc1ccc(C2Nc3cccc4cccc(c34)N2)cc1,10.3%
16,CCOc1cc(NC(=S)NCCCOC)c(OCC)cc1NC(=O)c1ccco1,-0.81%
17,CS(=O)(=O)N1CCCC(C(=O)Nc2ccccc2C(F)(F)F)C1 (stereo not given),-3.11%
18,O=C(CN1CCN(c2ccc(O)cc2)CC1)Nc1cc(S(=O)(=O)N2CCOCC2)ccc1Cl,1.19%
19,CCCCC(=O)Nc1nc(C)c(-c2csc(Nc3ccc(Cl)cc3)n2)s1,20.4% (active)
20,Cc1cc(-c2csc(N)n2)c(C)n1Cc1ccccc1,1%

row,Structure (SMILES),inhibition
1,COC(=O)c1cc(-c2cccs2)nc2ccccc12,-5.99%
2,Cc1c(C(=O)N2CCCc3ccccc32)oc2ccccc12,0.38%
3,CC(=O)Cn1cnc2c(cnn2-c2ccccc2)c1=O,4.35%
4,Cc1nc([N+](=O)[O-])c(NCCCO)n1Cc1ccccc1,1.87%
5,COC(=O)CSc1nccc(-c2cccs2)n1,25.3% (active)
6,O=C(CCNC(=O)C1CCN(S(=O)(=O)c2ccccc2)CC1)NC1CC1,-1.2%
7,Cc1c(C(=O)N2CCCc3ccccc32)sc2nc(-c3ccccc3)cn12,2.92%
8,COc1ccc2oc(C(=O)N(CC(C)C)C3CCS(=O)(=O)C3)c(C)c2c1 (stereo not given),3.82%
9,CCOc1cnc(-c2c(-c3ccccc3Cl)noc2C)o1,-3.64%
10,O=[N+]([O-])c1cc(Cl)cc(/C=N/NC(=S)Nc2cc(S(=O)(=O)N3CCOCC3)ccc2Cl)c1O,49.6% (active)
11,CCOc1ccc2nc(/N=C/c3nc(-c4ccccc4)oc3O)sc2c1,5.88%
12,CC1CC(C)CN(S(=O)(=O)c2cccc(C(=O)N3C(=O)c4cccc(N)c4C3=O)c2)C1 (stereo not given),-1.13%
13,O=C(O)COc1ccc(-c2nccc(-c3cccs3)n2)cc1,-4.89%
14,COc1ccc(N2CC(C(=O)NCCN3C(=O)S/C(=C\c4cccnc4)C3=O)CC2=O)c(OC)c1 (stereo not given),65.4% (active)
15,COc1cc(NC(=O)COC(=O)c2cnc(C)cn2)c(C)cc1[N+](=O)[O-],-0.2%
16,COCCNC(=O)c1ccccc1NS(=O)(=O)c1ccc(C)c([N+](=O)[O-])c1,-2.57%
17,CC(C)(C)NC(=O)NC(=O)COC(=O)Cc1ccc(Cl)cc1Cl,-3.17%
18,O=C(NCc1ccccn1)c1ccc2nc(-c3ccco3)c(-c3ccco3)nc2c1,39.1% (active)
19,Cn1cnnc1Sc1ccc(S(C)(=O)=O)cc1[N+](=O)[O-],0.49%
20,O=C(CN1CCN(Cc2ccc(F)cc2Cl)C1=O)NCc1cccs1,2.32%
